PAX8 inh HTS – inhibitors of PAX8-driven TPO luciferase reporter, primary screen, RMG-I cells, single concentration; SteadyGlo, 24 h; inhibition, % at 12.6 µM; hit rate 1.2% among 360,000; AID 652154, 2013;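 active means mean replicate inhibition at least 60% with every replicate also reaching 60%; inconclusive means only one of the two criteria is met; inactive means mean below 60% and not all replicates reaching 60%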;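 further: luciferase light reporting Pax8 driven TPO promoter activity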
HIV Env fusion – inhibitors of HIV-1 Env-driven cell-cell fusion, primary screen, HeLa-JRFL effector, CEM21 target cells, luciferase | inhibition, % at 12.3 µM | hit rate 1.1% among 360,000 | AID 651610, 2012;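 active means mean replicate inhibition score of at least 50 and every replicate individually at or above 50; inconclusive means only one of the two criteria met; inactive means mean below 50 and not all replicates reaching 50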
EBV LMP1 NFkB – EBV LMP1-driven NF-kappaB luciferase reporter inhibitors, primary screen, cell-based, luminescence, single point. LMP1-induced NF-kappaB luciferase reporter cells. inhibition, % at 12.5 µM. hit rate 0.69% among 350,000. AID 504558, 2011; in the data active means inhibition above about 41%; inconclusive means no clear call, values can overlap the other calls
Shn3 3UTR inh – reduction of Shn3 3'UTR firefly luciferase signal, primary screen, Schnurri-3 inhibitor project, cell-based, Clone20 osteoblasts, set 2. Clone20 osteoblast Shn3 3'UTR firefly luciferase, 24 h. inhibition, % at 12.5 µM. hit rate 0.52% among 360,000. AID 588674, 2011;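 active means mean inhibition of at least 75% with every replicate also reaching 75%; inconclusive means mean inhibition at least 75% but some replicate below; inactive means mean inhibition below 75%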
Glyco luc inh – increase of ERlucT glycosylation luciferase signal, primary screen, N-linked glycosylation inhibitor project, D54 ERlucT cells, luminescence, set 2 | reporter increase, % at 12.5 µM | D54 ERlucT glycosylation luciferase reporter, 24 h; percent of 100 nM tunicamycin response | hit rate 0.23% among 360,000;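 active means mean luciferase reporter signal, scaled so untreated is 0 and the glycosylation-blocking control 100, at or above a set limit in every replicate; inconclusive means mean reaches the limit but not every replicate does; inactive means mean below the limit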;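 further: luciferase carries N-glycosylation sites so blocking glycosylation raises the light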
NSD2 HMT inh – NSD2 histone methyltransferase inhibitors, primary screen, biochemical, AlphaScreen, single concentration, set 2 | inhibition, % at 12.5 µM | Histone-lysine N-methyltransferase NSD2 (Homo sapiens), O96028 | hit rate 0.54% among 310,000 | AID 743445, 2014 | NSD2 peptide methylation, 120 min; in the data active means inhibition above about 50%
Hits are given with their value; i = inactive; ? = inconclusive; nt = no result given. In the library only some 2.8% were active in any assay of this set; here they are far more common.

SMILES	PAX8 inh HTS	HIV Env fusion	EBV LMP1 NFkB	Shn3 3UTR inh	Glyco luc inh	NSD2 HMT inh
Cc1cc(N2CCN(c3ccc([N+](=O)[O-])c4cccnc34)CC2)c2ccccc2n1	nt	nt	i	i	105	nt
COc1ccc(S(=O)(=O)Nc2ccc3c(c2)C(=O)N([C@@H](C)CO)C[C@H](C)[C@H](CN(C)Cc2ccc(C(F)(F)F)cc2)OCCCC[C@H](C)O3)cc1	108	i	nt	nt	nt	nt
Cc1noc(C)c1S(=O)(=O)Nc1ccc2c(c1)C(=O)N([C@@H](C)CO)C[C@H](C)[C@@H](CN(C)S(=O)(=O)c1ccc(F)cc1)OCCCC[C@H](C)O2	i	i	nt	nt	nt	nt
O=C(C[C@H]1C[C@@H]2c3cc(NC(=O)Nc4ccccc4)ccc3O[C@@H]2[C@@H](CO)O1)NCc1ccccn1	i	i	nt	nt	nt	nt
CCC(=O)NC(c1ccccc1OC)c1ccc2cccnc2c1O (stereo not given)	nt	nt	65	89	i	i
Cc1cc(C)cc(N=Cc2ccc([N+](=O)[O-])s2)c1	i	i	i	i	i	i
CCCCC(=O)NC(c1ccc(C(C)C)cc1)c1ccc2cccnc2c1O (stereo not given)	85	i	50	i	i	i
CCCCn1cnc2c(c(-c3ccccc3)c(-c3ccccc3)n2Cc2ccco2)c1=N	100	i	nt	i	i	i
O=C1N[C@@H](Cc2c[nH]c3ccccc23)COC(=O)[C@@H](Cc2ccc(F)cc2)CC/C=C/C[C@@H]1CC(=O)N(CCO)Cc1ccccc1	75.4	i	i	i	i	nt
CC(C)c1ccc(N2C(=O)CSC23C(=O)N2CCCc4cccc3c42)cc1 (stereo not given)	nt	nt	i	i	i	i
O=C(C[C@H]1C=C[C@H](NC(=O)NC2CCCCC2)[C@@H](CO)O1)NCc1ccc(F)cc1	i	i	nt	nt	nt	nt
O=C(CCCc1nc(-c2ccccc2Cl)no1)NC1CCCC1	i	65.6	i	i	i	i
Cc1ccsc1/C=N/NC(=O)c1ccncc1	i	i	i	i	i	i
CC(c1ccccc1C(O)c1ccccc1)N(C)C (stereo not given)	nt	nt	i	i	i	nt
CCC(=O)Nc1ccc2c(c1)C(=O)N(C)[C@H]1CC[C@H](CC(=O)N3CCCCC3)O[C@H]1CO2	i	i	nt	nt	nt	nt
COc1ccc(O)c(/C=N/NC(=S)Nc2cccc(S(=O)(=O)N(C)C)c2)c1	nt	i	i	90	i	i
CCOC(=O)[C@@H]1[C@@H]2C=C[C@]3(O2)[C@H](C(=O)NCc2ccccc2)N(CCCCCCO)C(=O)[C@@H]13	109	i	nt	nt	nt	nt
CCC(=O)N1CCC1(C)C(=O)Nc1cccc(OC)c1OC (stereo not given)	i	58	nt	i	i	i
Cc1ccc(NC(=O)c2ccc(Cl)cc2[N+](=O)[O-])nc1	i	i	i	i	31	i
Oc1ccc(C[C@H]2CNC(=S)N2CC2CCCN2C[C@H](Cc2ccc(O)cc2)N2C[C@H](Cc3ccc(O)cc3)N(CC3CCCCC3)C2=S)cc1 (stereo not given in full)	91	91	i	i	i	nt
Cc1ccc(OCc2nnc(SCc3nc4ccccc4[nH]3)n2Cc2ccco2)cc1	nt	nt	i	i	i	nt
COc1cccc(NC(=O)N[C@H]2C=C[C@@H](CC(=O)N3CCCCC3)O[C@@H]2CO)c1	i	i	nt	nt	nt	nt
CCNC(=O)C[C@@H]1CC[C@H]2[C@@H](COc3ccc(NC(=O)c4ccc5c(c4)OCO5)cc3C(=O)N2C)O1	i	i	nt	nt	nt	nt
COc1ccc(C(=O)/C=C/c2ccc(OC(=O)c3cc(OC)c(OC)c(OC)c3)cc2)cc1	i	i	i	i	42.3	i
COc1cccc(C(=O)N2C[C@@H]3[C@H](c4ccccc42)[C@H](CO)N3Cc2ccccc2Cl)c1	i	nt	nt	nt	nt	nt
SMILES	PAX8 inh HTS	HIV Env fusion	EBV LMP1 NFkB	Shn3 3UTR inh	Glyco luc inh	NSD2 HMT inh
COc1cccc(-c2ccc(CC[C@H]3O[C@H]4CC[C@H](CO)O[C@H]4C[C@@H]3NS(C)(=O)=O)cc2)c1	i	nt	nt	nt	nt	nt
CCN(C1CCCCC1)S(=O)(=O)c1ccc(S(=O)(=O)NCc2ccncc2)cc1	nt	80.7	i	i	i	i
O=C(C[C@@H]1C[C@H]2c3cc(NC(=O)NC4CCCC4)ccc3O[C@H]2[C@@H](CO)O1)NCc1ccc2c(c1)OCO2	i	i	nt	nt	nt	nt
C[C@H]1CN([C@@H](C)CO)C(=O)c2cc(NC(=O)CCCCCC(=O)Nc3ccccc3N)ccc2O[C@H]1CN(C)C(=O)Nc1ccc(F)cc1	i	nt	nt	nt	nt	nt
CC1(C)CC[C@]2(C(=O)n3ccnc3)CC[C@]3(C)[C@H](C(=O)C=C4[C@@]5(C)C=C(C#N)C(=O)C(C)(C)[C@@H]5CC[C@]43C)[C@@H]2C1	i	109.5	89.6	94.2	i	i
COCCn1c(SCCN2CCOCC2)nc2c1c(=O)[nH]c(=O)n2C	i	i	77	i	i	nt
COc1ccc(S(=O)(=O)Nc2cccc3c2O[C@@H](CN(C)Cc2ccc(Oc4ccccc4)cc2)[C@@H](C)CN([C@H](C)CO)C3=O)cc1	nt	i	nt	nt	nt	nt
Cc1ccc(C(C(=O)NC2CCCCC2)N(C(=O)c2csnn2)C2CCCC2)o1 (stereo not given)	nt	71.2	i	i	i	i
CC(=O)N1c2c(cc(Br)cc2S(=O)(=O)NCc2cccnc2)CC1C (stereo not given)	i	i	i	i	i	nt
C[C@@H]1CN([C@H](C)CO)C(=O)c2cccc(NC(=O)c3cnccn3)c2O[C@@H]1CN(C)C	i	nt	nt	nt	nt	nt
O=C(Cc1ccccn1)NCC[C@@H]1CC[C@H](NC(=O)CN2CCOCC2)[C@H](CO)O1	i	i	nt	nt	nt	nt
COc1ccccc1-c1cn(CC[C@H]2CC[C@H](NC(=O)c3ccccc3F)[C@H](CO)O2)nn1	i	i	nt	nt	nt	nt
O=C(CN1CCOCC1)N[C@@H]1CC[C@H](CCNS(=O)(=O)c2ccccc2F)O[C@@H]1CO	i	i	nt	nt	nt	nt
O=C(C[C@H]1CC[C@@H]2[C@H](COC[C@@H](O)CN2C(=O)c2ccncc2)O1)NCc1cc(F)cc(F)c1	i	nt	nt	nt	nt	nt
CCN(CC)S(=O)(=O)c1cccc(C(=O)Nc2ccc(C#N)cc2)c1	nt	57	i	i	i	i
NC(=S)n1[nH]c(-c2ccc([N+](=O)[O-])cc2)c(N=Nc2cccc([N+](=O)[O-])c2)c1=O	i	63	i	i	i	i
COC(=O)[C@@]1(Sc2ccc(C)cc2)CC(=O)N(c2ccccc2)[C@@H]1c1ccccc1	65	i	nt	nt	nt	nt
Cc1noc(C)c1S(=O)(=O)Nc1ccc2c(c1)CC(=O)N([C@@H](C)CO)C[C@@H](C)[C@@H](CN(C)C(=O)Nc1ccc3c(c1)OCO3)O2	i	i	nt	nt	nt	nt
Oc1ccc(C[C@H]2CN([C@@H](Cc3cccc(O)c3)CN3CCC[C@@H]3CN3C(=S)NC[C@@H]3Cc3ccccc3)C(=S)N2CC2CCCCC2)cc1	75	i	nt	i	i	nt
FC(F)(F)c1nnc2c(Sc3ccccc3)nc3ccc(Cl)cc3n12	113	?	i	i	i	i
Cc1c(Cl)sn(-c2ccc(Cl)cc2)c1=O	i	i	i	91	i	i
Cc1cccc(C)c1NC(=O)C(c1ccc(C#N)cc1)n1c(=O)c(-c2cc3ccccc3[nH]2)nc2ccccc21 (stereo not given)	i	75.3	nt	nt	nt	nt

Screening results: PubChem, Broad Institute
